Assay results reported in PubChem BioAssay (Tox21).
Inconclusive results are not listed. Entries that show only a call come without a potency. The source made the active and inactive calls. Unless noted, the call rests on the fitted dose curve; in most records, active means well fitted curve in the direction sought with a large enough effect in the repeat runs; inconclusive means weak or mixed curves; inactive means no such curve, though single readings can be large; an effect the other way counts as inactive or inconclusive.

Key:
[1] = qHTS assay to identify small molecule agonists of the estrogen receptor alpha (ER-alpha) signaling pathway in the presence of an antagonist - cell viability counter screen (AID 1259386); conditions: VM7Luc4E2 viability, CellTiter-Fluor fluorescence, 22 h; series mostly up to 92.4 µM;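 further: cells exposed to compounds for 22 h at 37 °C before the viability read; nearly all actives have a fitted effect of over 30% in size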; further: potency means the concentration at half of the fitted maximal effect
In short: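 Steps: 5-day stripped-FBS culture; seed and incubate 24hr; add ICI-182,780 (10.0nM final); pin 15-point compound titration; incubate 22hr at 37C; add CellTiter-Fluor at 21hr; read fluorescence.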

[2] = molecular target: Progesterone receptor (Homo sapiens) (UniProt P06401); experiment: qHTS assay to identify small molecule agonists of the progesterone receptor (PR) signaling pathway (AID 1346784; calls by dose curve; further: nearly all actives have a fitted effect of over 30% in size); conditions: PR-UAS-bla HEK293T, beta-lactamase FRET ratio, 16 h; series mostly up to 92.4 µM
In short: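 Agonist mode, quantitative HTS format in a HEK 293T line expressing a UAS-controlled beta-lactamase reporter; 16 hr compound exposure at 37C in 2% charcoal-stripped FBS, then LiveBLAzer B/G FRET fluorescence.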

[3] = molecular target: Progesterone receptor (Homo sapiens) (UniProt P06401); experiment: qHTS assay to identify small molecule antagonists of the progesterone receptor (PR) signaling pathway (AID 1346795; active means well fitted inhibition curve with a large enough effect in the signal ratio in the repeat runs, not every such curve was filed as active; the % refers to the signal ratio; further: potency means the concentration at half of the fitted maximal effect); conditions: PR-UAS-bla HEK293T, beta-lactamase FRET ratio, 16 h; series mostly up to 92.4 µM
In short: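 HEK293T PR-UAS-bla reporter cells in charcoal-stripped serum (2%) received compound after a 6 hr settling period, followed by R5020 agonist at 1 nM final; 16 hr incubation preceded the FRET substrate step and fluorescence measurement.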

[4] = qHTS assay to identify small molecule antagonists of the TGF-beta/Smad signaling pathway - cell viability counter screen (AID 1346824); conditions: SBE-bla HEK293T viability, CellTiter-Glo luminescence; series mostly up to 76.8 µM; further: nearly all actives have a fitted effect of over 50% in size
In short: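 Cytotoxicity counter-screen run in the same wells as the beta-lactamase Smad reporter read: CellTiter-Glo luminescence after 30 min at room temperature. HEK 293T SBE-bla cells had 5 hr compound exposure at 37 C with TGF-beta1 (0.25 ng/mL stock).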

[5] = qHTS assay to identify small molecule agonists of the TGF-beta/Smad signaling pathway - cell viability counter screen (AID 1346829); conditions: SBE-bla HEK293T viability, CellTiter-Glo luminescence, 5 h; series mostly up to 76.8 µM; further: top concentration of the series differs between compounds; nearly all actives have a fitted effect of over 45% in size
In short: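 HEK 293T SBE-bla line, 5 hr compound exposure at 37 C, multiplexed CellTiter-Glo viability read by luminescence.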

[6] = qHTS assay to identify small molecule agonists of the progesterone receptor (PR) signaling pathway - cell viability counter screen (AID 1346799; calls by dose curve; further: nearly all actives have a fitted effect of over 45% in size); conditions: PR-UAS-bla HEK293T viability, CellTiter-Glo luminescence, 16 h; series mostly up to 92.4 µM
In short: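 Counter screen for cytotoxicity: compound-treated PR-UAS-bla HEK293T cells (16 hr, 37C, 5% CO2) were assayed with CellTiter-Glo, luminescence measured after 30 min at room temperature.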

[7] = qHTS assay to identify small molecule agonists of the TGF-beta/Smad signaling pathway (AID 1346859; active means well fitted activation curve with a large enough effect in the signal ratio in the repeat runs, not every such curve was filed as active; the % refers to the signal ratio); conditions: SBE-bla HEK293T, TGF-beta/Smad beta-lactamase reporter, 5 h; series mostly up to 76.8 µM
In short: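 Smad-responsive beta-lactamase reporter cells (HEK 293T) received compounds from DMSO stocks after overnight attachment, were incubated 5 hr, then treated 2 hr with FRET substrate before dual-emission fluorescence measurement (405 nm excitation).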

[8] = molecular target: Thyrotropin-releasing hormone receptor (Homo sapiens) (UniProt P34981); experiment: qHTS assay to identify small molecule antagonists of the thyrotropin-releasing hormone receptor (TRHR) signaling pathway (AID 1346877; active means well fitted inhibition curve with a large enough effect in the repeat runs, not every such curve was filed as active); conditions: TRHR-HEK293, TRH-induced calcium fluorescence, antagonist mode; series mostly up to 51.3 µM
In short: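 Human TRHR in HEK293 cells; inhibition of the intracellular calcium rise triggered by 1 nM TRH was followed by fluorescence over 3 min. Compounds were run at 15 concentrations, three replicates each.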

[9] = molecular target: Thyrotropin-releasing hormone receptor (Homo sapiens) (UniProt P34981); experiment: qHTS assay to identify small molecule agonists of the thyrotropin-releasing hormone receptor (TRHR) signaling pathway (AID 1346891; calls by dose curve;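 further: HEK293 cells expressing TRHR with calcium dye readout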); conditions: TRHR-HEK293 calcium fluorescence, agonist mode; series mostly up to 57.6 µM
In short: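 Agonist-mode calcium mobilisation screen: TRHR-transfected HEK293 cells cultured overnight (18 h), dye-loaded for 2 h at 37 °C, exposed to compounds, and monitored by fluorescence for 3 min.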

[10] = qHTS assay to identify small molecule antagonists of the progesterone receptor (PR) signaling pathway - cell viability counter screen (AID 1346798); conditions: PR-UAS-bla HEK293T viability, CellTiter-Glo luminescence, 16 h; series mostly up to 92.4 µM; further: nearly all actives have a fitted effect of over 50% in size; further: potency means the concentration at half of the fitted maximal effect
In short: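 Same-well multiplex: after 16 hr at 37C with compound and R5020 stimulation, HEK293T cells carrying a UAS-bla reporter received LiveBLAzer substrate (2 hr RT), then CellTiter-Glo (30 min RT) for luminescent viability.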

Chain of Progesterone receptor (Homo sapiens) (P06401 whole entry, looked up): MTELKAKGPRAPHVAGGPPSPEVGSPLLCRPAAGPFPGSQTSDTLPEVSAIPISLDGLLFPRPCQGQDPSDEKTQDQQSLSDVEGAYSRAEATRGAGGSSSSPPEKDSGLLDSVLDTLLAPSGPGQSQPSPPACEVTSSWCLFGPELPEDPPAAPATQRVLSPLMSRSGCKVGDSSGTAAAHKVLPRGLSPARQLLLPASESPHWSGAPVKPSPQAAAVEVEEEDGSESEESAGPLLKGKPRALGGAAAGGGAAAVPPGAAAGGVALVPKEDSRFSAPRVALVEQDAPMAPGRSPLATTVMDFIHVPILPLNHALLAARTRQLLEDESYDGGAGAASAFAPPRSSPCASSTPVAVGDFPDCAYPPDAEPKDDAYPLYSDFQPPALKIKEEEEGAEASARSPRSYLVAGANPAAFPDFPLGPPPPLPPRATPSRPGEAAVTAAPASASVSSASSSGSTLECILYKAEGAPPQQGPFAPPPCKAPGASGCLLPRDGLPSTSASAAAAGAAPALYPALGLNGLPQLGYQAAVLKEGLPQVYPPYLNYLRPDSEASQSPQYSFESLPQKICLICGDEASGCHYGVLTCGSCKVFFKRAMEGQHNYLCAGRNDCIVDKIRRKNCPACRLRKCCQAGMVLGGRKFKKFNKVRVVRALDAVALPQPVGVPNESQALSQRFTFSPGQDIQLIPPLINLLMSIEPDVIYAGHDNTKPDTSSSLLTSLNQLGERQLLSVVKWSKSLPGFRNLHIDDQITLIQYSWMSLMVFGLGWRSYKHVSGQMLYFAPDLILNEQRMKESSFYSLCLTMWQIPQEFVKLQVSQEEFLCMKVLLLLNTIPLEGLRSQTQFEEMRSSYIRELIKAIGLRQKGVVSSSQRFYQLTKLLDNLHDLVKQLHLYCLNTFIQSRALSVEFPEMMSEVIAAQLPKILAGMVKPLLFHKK
Chain of Thyrotropin-releasing hormone receptor (Homo sapiens) (P34981 whole entry, looked up): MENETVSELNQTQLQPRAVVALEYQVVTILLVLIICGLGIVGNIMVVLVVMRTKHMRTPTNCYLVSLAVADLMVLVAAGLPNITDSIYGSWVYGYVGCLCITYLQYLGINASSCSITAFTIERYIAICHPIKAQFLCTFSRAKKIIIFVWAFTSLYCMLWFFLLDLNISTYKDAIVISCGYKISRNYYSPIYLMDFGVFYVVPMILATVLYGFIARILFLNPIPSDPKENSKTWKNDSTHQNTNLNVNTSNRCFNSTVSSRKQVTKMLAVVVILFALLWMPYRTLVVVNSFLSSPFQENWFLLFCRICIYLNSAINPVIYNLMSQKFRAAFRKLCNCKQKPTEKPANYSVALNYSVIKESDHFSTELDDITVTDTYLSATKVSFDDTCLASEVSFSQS

O=C1C(O)=C(O)C(=O)C(O)=C1O
Potency [1]: inactive | Potency [2]: inactive | Potency [3]: inactive | Potency [4]: inactive | outcome [5]: inactive

CNC(=O)CN(CCN(CCN(CC(=O)[O-])CC(=O)NC)CC(=O)[O-])CC(=O)[O-].O.[Gd+3]
Potency [1]: inactive | Potency [2]: inactive | Potency [3]: inactive | Potency [6]: inactive | Potency [4]: inactive | outcome [5]: inactive | Potency [7]: inactive | outcome [8]: inactive | Potency [9]: inactive

O=C(O)c1ccc(-n2nc(-c3ccccc3O)nc2-c2ccccc2O)cc1
Potency [1]: inactive | Potency [2]: inactive | Potency [3]: 6.68 µM (active) | Potency [10]: inactive | outcome [5]: inactive | Potency [7]: inactive | outcome [8]: inactive | Potency [9]: inactive

CCCCc1ncc(/C=C(\Cc2cccs2)C(=O)O)n1Cc1ccc(C(=O)O)cc1
Potency [1]: inactive | Potency [2]: inactive | Potency [3]: inactive | Potency [6]: inactive | Potency [4]: inactive | outcome [5]: inactive | Potency [7]: inactive | outcome [8]: inactive | Potency [9]: inactive

N=c1ccn2c(n1)O[C@H]1[C@H](O)[C@@H](CO)O[C@H]12
Potency [1]: inactive | Potency [2]: inactive | Potency [3]: inactive | Potency [6]: inactive | Potency [4]: inactive | outcome [5]: inactive

O=S(=O)(Oc1ccc(Cl)cc1)c1ccccc1
Potency [1]: inactive | Potency [2]: inactive | Potency [3]: 24.3 µM (active) | Potency [6]: inactive | outcome [5]: inactive | Potency [7]: inactive | outcome [8]: inactive | Potency [9]: inactive

O=C(O)c1ccco1
Potency [1]: inactive | Potency [2]: inactive | Potency [3]: inactive | Potency [10]: inactive | outcome [5]: inactive | Potency [7]: inactive | outcome [8]: inactive | Potency [9]: inactive

CN(C)C(=O)NC1(c2ccccc2)CCN(CC[C@@]2(c3ccc(F)c(F)c3)CN(C(=O)c3ccccc3)CCO2)CC1
Potency [1]: inactive | Potency [2]: inactive | Potency [3]: inactive | Potency [6]: inactive | Potency [4]: inactive | Potency [7]: inactive | outcome [8]: inactive | Potency [9]: inactive

CC(C)(O)c1ccc(CNC(=O)c2cccnc2Oc2ccc(F)cc2)cc1
Potency [1]: inactive | Potency [2]: inactive | Potency [3]: inactive | Potency [4]: inactive | outcome [5]: inactive | Potency [7]: inactive

CCCOC(C(=O)OC1CCN(C)CC1)(c1ccccc1)c1ccccc1
Potency [1]: inactive | Potency [2]: inactive | Potency [3]: inactive | Potency [4]: inactive | outcome [5]: inactive | Potency [7]: inactive

NCCCN1CCOCC1
Potency [1]: inactive | Potency [2]: inactive | Potency [3]: inactive | Potency [6]: inactive | Potency [4]: inactive | outcome [5]: inactive | Potency [7]: inactive | outcome [8]: inactive | Potency [9]: inactive

COc1cc2nc(N(C)CCCNC(=O)C3CCCO3)nc(N)c2cc1OC (stereo not drawn)
Potency [1]: 23.7 µM (active) | Potency [2]: inactive | Potency [3]: inactive | outcome [5]: inactive | Potency [7]: inactive | outcome [8]: inactive | Potency [9]: inactive

CCOC(=O)NCCOc1ccc(Oc2ccccc2)cc1
Potency [1]: inactive | Potency [2]: inactive | Potency [3]: 17.2 µM (active) | Potency [4]: inactive | outcome [5]: inactive | Potency [7]: inactive | outcome [8]: inactive | Potency [9]: inactive

Nc1cccc([N+](=O)[O-])c1
Potency [1]: inactive | Potency [2]: inactive | Potency [10]: inactive | Potency [6]: inactive | Potency [4]: inactive | outcome [5]: inactive | Potency [7]: inactive | outcome [8]: inactive | Potency [9]: inactive

CN1CCC(N(Cc2cccs2)c2ccccc2)CC1
Potency [1]: inactive | Potency [2]: inactive | Potency [10]: 23.7 µM (active) | Potency [4]: inactive | outcome [5]: inactive | Potency [7]: inactive

O=C1CCCCCCCCCCCC(=O)OCCO1
Potency [1]: inactive | Potency [2]: inactive | Potency [3]: inactive | Potency [4]: inactive | outcome [5]: inactive | Potency [7]: inactive | outcome [8]: inactive | Potency [9]: inactive

COc1cc(Cl)c(OC)cc1N
Potency [1]: inactive | Potency [2]: inactive | Potency [10]: inactive | Potency [6]: inactive | Potency [4]: inactive | outcome [5]: inactive | Potency [7]: inactive | outcome [8]: inactive | Potency [9]: inactive

Cc1cc(C(=O)O)ccc1[N+](=O)[O-]
Potency [1]: inactive | Potency [2]: inactive | Potency [10]: inactive | Potency [6]: inactive | Potency [4]: inactive | outcome [5]: inactive | Potency [7]: inactive | outcome [8]: inactive | Potency [9]: inactive

CCCC(=O)Nc1ccc(O)c(C(C)=O)c1
Potency [1]: inactive | Potency [2]: inactive | Potency [10]: inactive | Potency [4]: inactive | outcome [5]: inactive | Potency [7]: inactive | outcome [8]: inactive | Potency [9]: inactive

CNCCCN1c2ccccc2CCc2ccccc21
Potency [1]: inactive | Potency [2]: inactive | Potency [10]: 18.8 µM (active) | Potency [4]: inactive | outcome [5]: inactive

CC(=O)c1ccc2c(c1)N(CCCN(C)C)c1ccccc1S2
Potency [1]: inactive | Potency [2]: inactive | Potency [3]: inactive | Potency [4]: inactive | outcome [5]: inactive | Potency [7]: inactive | outcome [8]: inactive | Potency [9]: inactive

COc1ccc2cccc(CCNC(C)=O)c2c1
Potency [1]: inactive | Potency [2]: inactive | Potency [3]: inactive | Potency [4]: inactive | outcome [5]: inactive | Potency [7]: inactive | outcome [8]: inactive | Potency [9]: inactive

C#CCN(C)CCCOc1ccc(Cl)cc1Cl
Potency [1]: inactive | Potency [2]: inactive | Potency [10]: inactive | Potency [6]: inactive | Potency [4]: inactive | Potency [7]: inactive | outcome [8]: inactive | Potency [9]: inactive

CCC(C)c1cc(C(C)(C)C)c(O)c(C(C)(C)C)c1 (stereo not drawn)
Potency [1]: inactive | Potency [2]: inactive | Potency [10]: inactive | Potency [6]: inactive | Potency [4]: inactive | outcome [5]: inactive | Potency [7]: inactive | outcome [8]: inactive | Potency [9]: inactive

C#C[C@]1(O)CC[C@H]2[C@@H]3CCc4cc(OC5CCCC5)ccc4[C@H]3CC[C@@]21C
Potency [1]: inactive | Potency [2]: inactive | Potency [10]: inactive | Potency [6]: inactive | outcome [5]: inactive | Potency [7]: inactive

CN1C[C@H]2c3ccccc3Oc3ccc(Cl)cc3[C@@H]2C1
Potency [1]: inactive | Potency [2]: inactive | Potency [10]: inactive | Potency [4]: inactive | outcome [5]: inactive | Potency [7]: inactive | outcome [8]: inactive | Potency [9]: inactive
